This is an account of results in PubChem BioAssay (NCI).

Among the test systems are DU-145 prostate; K-562 leukemia; MALME-3M melanoma; MDA-MB-231 breast; SF-268 CNS; SF-295 CNS; SF-539 CNS; UACC-257 melanoma; M14 melanoma; HCT-15 colon; HT29 colon; SNB-75 CNS; SNB-19 CNS; U251 CNS; PC-3 prostate; SK-MEL-5 melanoma; UACC-62 melanoma; LOX IMVI melanoma; SK-MEL-28 melanoma; RXF 393 renal.
Common to all, as to test: NCI-60 one-dose screen, 48 h (100 = growth as untreated, 0 = no growth, -100 = all killed)
What all share (conditions): 10 µM unless noted

Each structure is given as a SMILES string. This is part of a sample that, as a whole, favours compounds with a hit. Of some 83,000 tested, about 20% had one in any assay.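 Results are percent growth after 48 hours of single-concentration exposure. 100 means growth as in untreated cells, lower positive values show inhibition; negative values down to -100 show cell death.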 Unmarked numbers belong to inactive results. Active and inactive are the calls of the source. Rule for the calls: active = growth percent below 10; inactive = the rest.

Take `CC(/C=N/NC(=O)c1cc(-c2ccco2)[nH]n1)=C\c1ccccc1`: the growth in the test with DU-145 prostate is 101%; in the test on K-562 leukemia, 86.6%; with MALME-3M melanoma, 91.3%; in the test with MDA-MB-231 breast, 102%; with SF-268 CNS, 93.9%; in the test with SF-295 CNS, 69.9%. In addition, the growth in the test on SF-539 CNS is 102%; in the test with UACC-257 melanoma it was 89.9%; in the test with M14 melanoma, 95%; in the test with HCT-15 colon, 93.2%; in the test on HT29 colon, 113%; in the test with SNB-75 CNS it was 66.8%. The growth is 100% with SNB-19 CNS; 96.7% in the test on U251 CNS; 92.1% in the test on PC-3 prostate; 98.8% in the test on SK-MEL-5 melanoma; 94% in the test with UACC-62 melanoma; 97.9% with LOX IMVI melanoma. In addition, the growth in the test with SK-MEL-28 melanoma is 104%.

Take `Cc1nc(Nc2ccc(NC(=S)Nc3ccccc3)cc2)nc2nc(Nc3cccc(Cl)c3)[nH]c(=O)c12`: the growth was 123% in the test with DU-145 prostate; 71.8% with K-562 leukemia; 120% in the test on MALME-3M melanoma; 84.7% in the test with MDA-MB-231 breast; -12.9% (active) in the test on RXF 393 renal; 104% in the test on SF-268 CNS. Moreover, the growth in the test on SF-295 CNS was 116%; in the test with SF-539 CNS, 67.5%; in the test with UACC-257 melanoma, 98.9%; with HCT-15 colon, 98.2%; with SNB-75 CNS, 84.7%; with SNB-19 CNS, 102%. Also, the growth in the test with U251 CNS is 92%; in the test on PC-3 prostate, 93.1%; with SK-MEL-5 melanoma, 102%; in the test on UACC-62 melanoma, 102%; in the test with SK-MEL-28 melanoma it was 93.2%.

Take `CN(C)CCCCNc1ccc(NCCCCN(C)C)c2c1C(=O)c1c(O)ccc(O)c1C2=O`: the growth in the test on DU-145 prostate is 58.3%; with K-562 leukemia, -54.5% (active); with MALME-3M melanoma, 130%; in the test on MDA-MB-231 breast it was -78.2% (active); with RXF 393 renal it was -96% (active); with SF-268 CNS, 76.2%. Further, the growth was -81.5% (active) in the test on SF-295 CNS; 99.5% in the test on UACC-257 melanoma; -63.3% (active) in the test with M14 melanoma; -66.4% (active) in the test with HCT-15 colon; -52.3% (active) in the test on HT29 colon; 79.5% in the test on SNB-75 CNS. The growth is 2.06% (active) in the test on SNB-19 CNS; -85.6% (active) in the test on U251 CNS; -76.9% (active) in the test with PC-3 prostate; 89.4% in the test on SK-MEL-5 melanoma; 104% in the test on UACC-62 melanoma; -79% (active) in the test on LOX IMVI melanoma. The growth in the test with SK-MEL-28 melanoma is 112%.

Consider `CN(C)CCN1C(=O)c2cccc3c(-c4ccc(-c5nc6c7ccccc7c7ccccc7c6[nH]5)cc4)ccc(c23)C1=O`, for which the growth was 102% with DU-145 prostate; 28.5% with K-562 leukemia; 110% in the test on MALME-3M melanoma; 89.1% with MDA-MB-231 breast; 105% in the test with SF-268 CNS; 105% in the test with SF-295 CNS. In addition, the growth in the test on SF-539 CNS is 92.7%; with UACC-257 melanoma it was 110%; in the test with HCT-15 colon, 102%; in the test on HT29 colon, 81.1%; in the test with SNB-75 CNS it was 117%; in the test on SNB-19 CNS, 110%. Further, the growth in the test on U251 CNS is 95.5%; with PC-3 prostate, 87.9%; in the test with SK-MEL-5 melanoma, 101%; in the test on UACC-62 melanoma, 112%; in the test with LOX IMVI melanoma it was 58%; in the test with SK-MEL-28 melanoma, 114%.

Regarding `COc1ccc(-c2cc(-c3ccc(Nc4nc(Nc5ccccc5)nc(Nc5ccc(Cl)cc5)n4)cc3)nc(N)c2C#N)cc1`, the growth in the test on DU-145 prostate is 33%; in the test with K-562 leukemia, 4.07% (active); in the test on MALME-3M melanoma, -76.6% (active); in the test with MDA-MB-231 breast, -27.4% (active); in the test on RXF 393 renal it was -12.1% (active); with SF-268 CNS, -26.4% (active). The growth with SF-295 CNS is 34.4%; with SF-539 CNS, -54.9% (active); in the test with UACC-257 melanoma, -11.4% (active); with HCT-15 colon, -33.6% (active); with HT29 colon it was 6.85% (active); with SNB-75 CNS, 26.7%. Further, the growth is 71.9% in the test on SNB-19 CNS; -57.9% (active) in the test on U251 CNS; -21.8% (active) with SK-MEL-5 melanoma; 22.8% in the test on UACC-62 melanoma; -97.3% (active) in the test with LOX IMVI melanoma; -72.9% (active) in the test with SK-MEL-28 melanoma.

Consider `CCC(=O)OC1=C(C)SC2=NC(c3ccc(Cl)c(Cl)c3)=CC(c3cc(OC)c(OC)c(OC)c3)N21` (stereo not drawn), for which the growth is 114% in the test with DU-145 prostate; 103% in the test with K-562 leukemia; 104% in the test on MALME-3M melanoma; 90.2% with MDA-MB-231 breast; 91% with RXF 393 renal; 102% in the test on SF-268 CNS. The growth in the test on SF-295 CNS was 94.8%; with SF-539 CNS it was 90.9%; in the test on M14 melanoma it was 106%; in the test on HCT-15 colon, 89.8%; in the test on HT29 colon, 103%; in the test on SNB-75 CNS, 76.9%. The growth in the test with SNB-19 CNS was 94.5%; with U251 CNS, 95.9%; in the test with PC-3 prostate, 91.8%; in the test with SK-MEL-5 melanoma, 98.7%; in the test on UACC-62 melanoma, 87.8%; with LOX IMVI melanoma, 99.6%. Besides, the growth with SK-MEL-28 melanoma is 104%.

For the compound `Cc1nc(C)c(-c2nn3c(-c4cccc(F)c4)nnc3s2)s1`, the growth in the test with DU-145 prostate was 102%; with K-562 leukemia, 70.4%; in the test on MALME-3M melanoma, 111%; with MDA-MB-231 breast, 107%; in the test with RXF 393 renal it was 96.3%; in the test with SF-268 CNS, 97.6%. The growth with SF-295 CNS is 100%; in the test with SF-539 CNS, 104%; in the test on UACC-257 melanoma, 92.4%; in the test on HCT-15 colon it was 101%; in the test with SNB-75 CNS, 113%; in the test with SNB-19 CNS, 93.6%. Besides, the growth is 93.5% in the test on U251 CNS; 89.3% in the test on PC-3 prostate; 92.8% in the test on SK-MEL-5 melanoma; 96% with UACC-62 melanoma; 99.9% in the test with LOX IMVI melanoma; 119% in the test on SK-MEL-28 melanoma.

As for `Clc1ccc(/C=C/c2nc(Nc3ccc(Cl)cc3)c3ccccc3n2)cc1`, the growth with DU-145 prostate is 118%; with K-562 leukemia it was 103%; with MALME-3M melanoma it was 105%; in the test with MDA-MB-231 breast, 93.7%; in the test with SF-268 CNS, 102%; in the test with SF-295 CNS, 100%. The growth with SF-539 CNS is 96.1%; in the test with UACC-257 melanoma, 98.9%; with HCT-15 colon, 99%; in the test on HT29 colon it was 112%; in the test on SNB-75 CNS, 93.6%; with SNB-19 CNS, 100%. For the same compound, the growth is 100% in the test on U251 CNS; 99.2% with PC-3 prostate; 96.9% in the test with SK-MEL-5 melanoma; 93.2% in the test with UACC-62 melanoma; 97.1% in the test with LOX IMVI melanoma; 117% with SK-MEL-28 melanoma.

On to `Cc1nc(Nc2cccc(NC(=O)Nc3ccc(Cl)cc3)c2)c2ccccc2n1`, for which the growth with DU-145 prostate is 91.7%; with K-562 leukemia it was 67.6%; in the test with MALME-3M melanoma, 87.3%; with MDA-MB-231 breast, 86.4%; in the test with SF-268 CNS, 102%; in the test on SF-295 CNS, 88.2%. Also, the growth in the test on SF-539 CNS is 94.6%; with UACC-257 melanoma it was 101%; in the test on HCT-15 colon, 77%; with HT29 colon, 80.8%; in the test with SNB-75 CNS, 85.3%; in the test on SNB-19 CNS, 99.9%. For the same compound, the growth was 91.9% with U251 CNS; 77.9% with PC-3 prostate; 91.5% in the test with SK-MEL-5 melanoma; 76.4% in the test with UACC-62 melanoma; 102% in the test with SK-MEL-28 melanoma.
